Active and inactive are the calls of the source. Calls follow the shape of the dose curve; as a rule, active = well fitted curve in the direction sought with a large enough effect in the repeat runs; inconclusive = weak or mixed curves; inactive = flat fitted curve, though single readings scatter.
Test: qHTS assay to test for compound auto fluorescence at 590 nm (red) in HepG2 cell free culture (AID 720684); also: potency is read from the fitted curve at half-maximal effect
Details: cell-free medium autofluorescence, red 540/590 nm; series mostly up to 91.3 µM; fluorescence, % of Rose Bengal: at the top concentration
Method in brief: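 Steps: dispense MEM/10% FBS medium, no cells; pin compound or DMSO vehicle; read red channel, Ex/Em 540/590 nm. Output given as Rose Bengal sodium equivalents.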
% is scaled to controls: 0 for no effect and ±100 for the full control effect; tags tell the direction and shape of the fitted curve or compound fluorescence and quenching.

| SMILES | fluorescence, % of Rose Bengal | Potency |
| --- | --- | --- |
| CCCCCc1ccc(Cl)cc1 | -0.373% (inactive) | – |
| C=Cc1cccc(C)c1 | 0.114% (inactive) | – |
| CC(C)OC(=O)C(O)(CC(=O)O)CC(=O)O | -0.189% (inactive) | – |
| Clc1nnc(Cl)c2ccccc12 | 0.0007% (inactive) | – |
| [Cl][Pt-2]([Cl])([Cl])[Cl] | 0.11% (inactive) | – |
| O=S(=O)(O)c1ccc(N=Nc2c(O)ccc3ccccc23)cc1 | 0.101% (inactive) | – |
| CCOC(=O)NNc1ccc(N(CC)CC(C)O)nn1 (stereo unspecified) | -0.0201% [at 46 µM] (inactive) | – |
| CC(C)(C)C1CCC(=O)CC1 | 0.0126% (inactive) | – |
| C1CCC(SSC2CCCCC2)CC1 | 0.0364% (inactive) | – |
| CCN(CC)c1ccc2c(-c3ccc(S(=O)(=O)O)cc3S(=O)(=O)[O-])c3ccc(=[N+](CC)CC)cc-3oc2c1 | – | 355 nM [fluorescent] (active) |
| COc1ccc(NC(=O)CC(C)=O)cc1 | -0.116% (inactive) | – |

Test: qHTS assay to test for compound auto fluorescence at 460 nm (blue) in HepG2 cell free culture (AID 720685)
Details: Cell-free culture medium, blue autofluorescence 405/460 nm; series mostly up to 91.3 µM; fluorescence, % of fluorescent control: at the top concentration
Method in brief: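 Compound (23 nL) or DMSO pinned into cell-free MEM with 10% FBS; blue fluorescence read at 405/460 nm excitation/emission, expressed as auto-fluorescence equivalency to triamterene.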

| SMILES | fluorescence, % of fluorescent control | Potency |
| --- | --- | --- |
| CCCCNS(=O)(=O)c1ccc(C)cc1 | 0.0519% (inactive) | – |
| CCCCCCCCCCCCCC[N+](C)(C)C | – | inactive |
| O=C(Oc1ccccc1)Oc1ccccc1 | 0.0028% (inactive) | – |
| OC1CCCc2ccccc21 (stereo unspecified) | 0.0425% (inactive) | – |
| OC[C@H]1O[C@H](O[C@H]2O[C@H](CO)[C@@H](O)[C@H](O)[C@H]2O)[C@H](O)[C@@H](O)[C@@H]1O | -0.0322% (inactive) | – |
| CC(C)CCCCCOC(=O)CCS | 0.0965% (inactive) | – |
| CCC(COC(=O)CCS)(COC(=O)CCS)COC(=O)CCS | 0.0033% (inactive) | – |
| COC(=O)Nc1nc2ccc(C(=O)c3ccccc3)cc2[nH]1 | 0.0166% [at 18.6 µM] (inactive) | – |
| CC(=O)OCC=C(C)C | 0.107% (inactive) | – |
| CCCCCCOC(=O)C(C)CC (stereo unspecified) | -0.0523% (inactive) | – |
| COC(=O)c1ccccc1C | -0.0414% (inactive) | – |
| CN(C)Cc1cc(C(C)(C)C)c(O)c(C(C)(C)C)c1 | -0.0696% (inactive) | – |
| CC/C=C\CCCCCO | -0.032% (inactive) | – |
| Cc1ccc(N/N=c2\c(=O)cc/c(=N\Nc3ccc(S(=O)(=O)O)cc3)c2=O)c(C)c1 | -0.552% (inactive) | – |
| O=C(/C=C/c1ccccc1)OC/C=C/c1ccccc1 | -0.0146% (inactive) | – |
| CCC(=O)OC(=O)CC | 0.0876% (inactive) | – |
| COc1cc(S(=O)(=O)O)c(C)cc1N=Nc1c(O)ccc2cc(S(=O)(=O)O)ccc12 | -0.817% (inactive) | – |
| O=[N+]([O-])c1cccc(C(F)(F)F)c1 | 0.123% (inactive) | – |

| SMILES | fluorescence, % of fluorescent control | Potency |
| --- | --- | --- |
| CCO[Si](OCC)(OCC)OCC | -0.0895% [at 95.7 µM] (inactive) | – |
| Cc1ccc(-c2ccccc2)cc1 | -0.117% (inactive) | – |
| ClCCl | -0.305% (inactive) | – |
| C[Si](Cl)(c1ccccc1)c1ccccc1 | -0.122% (inactive) | – |
| NC(=S)NC(N)=S | -0.0303% (inactive) | – |
| O=C(O)[C@H](O)[C@@H](O)[C@H](O[C@@H]1O[C@H](CO)[C@H](O)[C@H](O)[C@H]1O)[C@H](O)CO | 0.0634% [at 18.6 µM] (inactive) | – |
| CCCCN(CCCC)CC(O)c1cc(Cl)cc2c1-c1ccc(Cl)cc1/C2=C/c1ccc(Cl)cc1 (stereo unspecified) | 0.122% [at 46 µM] (inactive) | – |
| CCCCCc1ccc(Cl)cc1 | -0.0066% (inactive) | – |
| C=Cc1cccc(C)c1 | -0.0135% (inactive) | – |
| CC(C)OC(=O)C(O)(CC(=O)O)CC(=O)O | -0.0956% (inactive) | – |
| Clc1nnc(Cl)c2ccccc12 | 0.0175% (inactive) | – |
| [Cl][Pt-2]([Cl])([Cl])[Cl] | -0.0025% (inactive) | – |
| O=S(=O)(O)c1ccc(N=Nc2c(O)ccc3ccccc23)cc1 | -0.83% (inactive) | – |
| CCOC(=O)NNc1ccc(N(CC)CC(C)O)nn1 (stereo unspecified) | 0.113% [at 46 µM] (inactive) | – |
| CC(C)(C)C1CCC(=O)CC1 | -0.122% (inactive) | – |
| C1CCC(SSC2CCCCC2)CC1 | 0.0652% (inactive) | – |
| CCN(CC)c1ccc2c(-c3ccc(S(=O)(=O)O)cc3S(=O)(=O)[O-])c3ccc(=[N+](CC)CC)cc-3oc2c1 | -0.191% [at 95.7 µM] (inactive) | – |

Test: qHTS assay to test for compound auto fluorescence at 535 nm (green) in HepG2 cell free culture (AID 720686)
Details: Cell-free medium, green autofluorescence 485/535 nm; series mostly up to 91.3 µM; fluorescence, % of fluorescein control: at the top concentration

| SMILES | Potency | fluorescence, % of fluorescein control |
| --- | --- | --- |
| CCCCCCCCCCCCCC[N+](C)(C)C | inactive | – |
| OC1CCCc2ccccc21 (stereo unspecified) | – | -0.129% (inactive) |
| OC[C@H]1O[C@H](O[C@H]2O[C@H](CO)[C@@H](O)[C@H](O)[C@H]2O)[C@H](O)[C@@H](O)[C@@H]1O | – | 0.0821% (inactive) |
| CC(C)CCCCCOC(=O)CCS | – | -0.0947% (inactive) |
| CCC(COC(=O)CCS)(COC(=O)CCS)COC(=O)CCS | – | 0.0081% (inactive) |
| CC(=O)OCC=C(C)C | – | 0.108% (inactive) |
| CCCCCCOC(=O)C(C)CC (stereo unspecified) | – | 0.0437% (inactive) |
| COC(=O)c1ccccc1C | – | 0.0048% (inactive) |
| CN(C)Cc1cc(C(C)(C)C)c(O)c(C(C)(C)C)c1 | – | 0.0831% (inactive) |
| CC/C=C\CCCCCO | – | 0.0186% (inactive) |
| Cc1ccc(N/N=c2\c(=O)cc/c(=N\Nc3ccc(S(=O)(=O)O)cc3)c2=O)c(C)c1 | – | -0.414% (inactive) |
| O=C(/C=C/c1ccccc1)OC/C=C/c1ccccc1 | – | 0.051% (inactive) |
| COc1cc(S(=O)(=O)O)c(C)cc1N=Nc1c(O)ccc2cc(S(=O)(=O)O)ccc12 | – | -0.854% (inactive) |
| O=[N+]([O-])c1cccc(C(F)(F)F)c1 | – | -0.0872% (inactive) |
| CCO[Si](OCC)(OCC)OCC | – | -0.133% [at 95.7 µM] (inactive) |
| Cc1ccc(-c2ccccc2)cc1 | – | 0.0014% (inactive) |
| ClCCl | – | -0.0678% (inactive) |
| CN1CCCCC1CCN1c2ccccc2Sc2ccc(S(C)=O)cc21 (stereo unspecified) | inactive | – |
| C[Si](Cl)(c1ccccc1)c1ccccc1 | – | -0.0541% (inactive) |
| NC(=S)NC(N)=S | – | -0.0093% (inactive) |
| O=C(O)[C@H](O)[C@@H](O)[C@H](O[C@@H]1O[C@H](CO)[C@H](O)[C@H](O)[C@H]1O)[C@H](O)CO | – | -0.112% [at 18.6 µM] (inactive) |
| CCCCN(CCCC)CC(O)c1cc(Cl)cc2c1-c1ccc(Cl)cc1/C2=C/c1ccc(Cl)cc1 (stereo unspecified) | – | 0.0158% [at 46 µM] (inactive) |
| C=Cc1cccc(C)c1 | – | 0.0876% (inactive) |
| CC(C)OC(=O)C(O)(CC(=O)O)CC(=O)O | – | -0.0014% (inactive) |
| Clc1nnc(Cl)c2ccccc12 | – | -0.121% (inactive) |
| O=S(=O)(O)c1ccc(N=Nc2c(O)ccc3ccccc23)cc1 | – | -0.141% (inactive) |
| CCOC(=O)NNc1ccc(N(CC)CC(C)O)nn1 (stereo unspecified) | – | 0.017% [at 46 µM] (inactive) |
| CC(C)(C)C1CCC(=O)CC1 | – | 0.0603% (inactive) |
| C1CCC(SSC2CCCCC2)CC1 | – | 0.0235% (inactive) |
| COc1ccc(NC(=O)CC(C)=O)cc1 | – | 0.0035% (inactive) |
